# High-throughput results deposited in PubChem BioAssay by National Center for Advancing Translational Sciences (NCATS).
# SMN2 splice up = qHTS Assay for Enhancers of SMN2 Splice Variant Expression | Potency, µM (top dose mostly 46.1 µM), for the others: top-dose activity change, positive = activation, hits mostly activators | AID 1458, 2008 | HEK293 SMN2-luciferase splicing reporter, luminescence, 30-36 h | 2.8% of 210,000 active; also: % of control where 0% means no effect; nearly all actives have a fitted effect of over 55% in size
#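 HEK293 cells carry an SMN2 […]–luciferase reporter in which exon 7 inclusion puts luciferase in frame. Cells were plated 10-12 h before compound addition, then incubated 30-36 h at 37C. ONE-Glo luminescence was read; sodium butyrate at 4.5 mM final served as control.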
# FLuc counter = qHTS profiling assay for firefly luciferase inhibitor/activator using purifed enzyme and Km concentrations of substrates (counterscreen for miR-21 project); purified FLuc, Km substrates, luminescence inhibition; 6.9% of 360,000 active; Luciferin 4-monooxygenase (Photinus pyralis), P08659; Potency, µM (series often up to 57.5 µM), for inactives: at the top dose activity change, negative = inhibition, actives largely listed as inhibitors;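 also: plate controls were vehicle for no effect and reference inhibitor for full effect; nearly all actives have a fitted effect of over 55% in size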
# Target sequence (P08659 whole entry, looked up): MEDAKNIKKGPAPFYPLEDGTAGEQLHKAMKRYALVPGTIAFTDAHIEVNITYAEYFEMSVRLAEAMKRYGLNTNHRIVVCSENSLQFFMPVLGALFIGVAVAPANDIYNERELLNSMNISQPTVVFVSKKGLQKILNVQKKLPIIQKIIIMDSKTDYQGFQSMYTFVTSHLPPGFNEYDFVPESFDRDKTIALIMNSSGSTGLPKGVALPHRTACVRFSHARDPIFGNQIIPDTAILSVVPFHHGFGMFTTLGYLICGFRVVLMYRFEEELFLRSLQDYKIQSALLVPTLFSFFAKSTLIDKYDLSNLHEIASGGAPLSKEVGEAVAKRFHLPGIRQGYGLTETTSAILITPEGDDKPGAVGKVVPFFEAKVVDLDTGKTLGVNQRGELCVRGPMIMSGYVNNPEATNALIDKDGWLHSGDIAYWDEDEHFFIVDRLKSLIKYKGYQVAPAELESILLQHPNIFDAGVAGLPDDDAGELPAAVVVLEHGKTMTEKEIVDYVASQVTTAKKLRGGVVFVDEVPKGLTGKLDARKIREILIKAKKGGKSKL
#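 Biochemical qHTS of compounds, final roughly 60 µM downward over six points, against 10 nM purified firefly luciferase using Km concentrations of substrates (10 uM D-luciferin, 10 uM ATP) in Tris acetate pH 7.5 buffer; luminescence output.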
# ELG1 genotoxic = qHTS screen for small molecules that induce genotoxicity in human embryonic kidney (HEK293T) cells expressing luciferase-tagged ELG1 | Potency, µM (top dose mostly 46 µM), without a hit: top-dose activity change, positive = activation, most hits filed as activators | HEK293T ELG1-luciferase reporter, luminescence, 16 h | 1.3% of 330,000 active; also: % of control where 0% means no effect; nearly all actives have a fitted effect of over 60% in size
#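 Screening used a luciferase reporter fused to human ELG1 in HEK293T cells. Luminescence was read on a CCD plate imager after 16 hr exposure and 30 min ONE-Glo incubation.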
# Rab9 prom act = qHTS Assay for Rab9 Promoter Activators | Huh7 Rab9 promoter-luciferase reporter, luminescence, 24 h | Potency, µM (titrated, usually from 9.22 µM), without a hit: top-dose activation, negative = inhibition, most hits filed as activators | 2.8% of 320,000 active | AID 485297, 2010; also: % of control where 0% means no effect; nearly all actives have a fitted effect of over 60% in size
#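 Rab9 promoter-driven luciferase in stably transfected Huh7 cells; 1500 cells/well rested 2 h, exposed to compound in DMSO for 24 h at 37 °C, 5% CO2. Luminescence read 10 min after adding luciferase reagent at ambient temperature.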
# KinaseGlo FLuc = Counterscreen for Luciferase (Kinase-Glo TM) Inhibition; Luciferin 4-monooxygenase (Photuris pensylvanica), Q27757; AID 1379, 2008; Potency, µM (titrated, usually from 38.3 µM), without a hit: top-dose activity change, negative = inhibition, actives largely listed as inhibitors; 0.28% of 200,000 active; Kinase-Glo luciferase, ATP luminescence, 8 min; also: % is scaled to controls: 0 for no effect and ±100 for the full control effect; nearly all actives have a fitted effect of over 60% in size
#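 Compounds were added to a substrate mix at pH 7.2 (50 mM imidazole, 10 uM ATP, within the enzyme's linear range), followed by Kinase-Glo detection reagent; luminescence was measured after 8 minutes at ambient temperature.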
# NPC1 prom act = qHTS Assay for NPC1 Promoter Activators. AID 485313, 2010. 2.4% of 320,000 active. Huh7 NPC1 promoter luciferase reporter, 24 h. Potency, µM (top dose mostly 9.22 µM), without a hit: at the top dose activation, most hits filed as activators; also: % of control where 0% means no effect; nearly all actives have a fitted effect of over 60% in size
#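 NPC1 promoter–luciferase Huh7 cells; 24 h compound; luminescence.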
# Active calls of the source: *; ? = inconclusive; . = no result shown; [ ] = remark or other dose. An excerpt weighted towards active compounds, which were near 7.5% of everything screened. Calls follow the shape of the dose curve; as a rule, active = well fitted curve in the direction sought with a large enough effect; inconclusive = small, poorly fitted or top-dose-only effect, or another doubt; inactive = no such curve, though single readings can be large; an effect the other way counts as inactive or inconclusive. Potency is read from the fitted curve at half-maximal effect.
SMILES,SMN2 splice up,FLuc counter,ELG1 genotoxic,Rab9 prom act,KinaseGlo FLuc,NPC1 prom act
NC(=O)c1ccc[n+](CC(=O)c2cccc([N+](=O)[O-])c2)c1,.,-1%,0%,-5%,.,2%
Cc1occc1C(=O)Nc1cc(C(F)(F)F)ccc1Cl,25µM*,-1%,10%,2%,-2%,1%
CC1=NN(c2nc(-c3ccc(C)cc3)cs2)C(=O)C1N=Nc1cccc(O)c1 (stereo not given),-41%,?,-13%,-6%,-4%,2%
Cc1c(N=Cc2ccco2)c(=O)n(-c2ccccc2)n1C,-3%,-2%,1%,-5%,-1%,2%
O=C(COC(=O)c1ccccc1-n1cnnn1)c1ccccc1,.,19µM*,11%,9%,.,8%
COc1ccc(Oc2ncc3nc(-c4ccccc4)c(=O)n(CCC#N)c3n2)cc1,-16%,.,.,.,-1%,.
COc1cccc(CNC(=O)Cn2ncn3cccc3c2=O)c1OC,.,0%,9%,4%,.,3%
Cc1cccc(OC(=O)c2cc(-c3ccc4c(c3)OCCO4)on2)c1,.,4.8µM*,.,.,.,.
Cn1c(=O)c2c(nc(NCc3ccccc3)n2Cc2ccc(Cl)c(Cl)c2)n(C)c1=O,-5%,0%,.,.,.,.
O=C(CCc1ccccc1)NCc1nc2cccnc2n1Cc1ccc(F)cc1,.,0%,.,.,.,.
COc1cc(/C=C(/C(=O)c2cccs2)c2nc3ccccc3[nH]2)cc(OC)c1O,-77%,2.4µM*,-20%,14%,?,13%
CC(OC(=O)/C=C/c1ccc2ccccc2n1)C(=O)NCc1ccccc1 (stereo not given),.,9.5µM*,-3%,-3%,.,-6%
Cc1ccc(Cl)cc1-n1ncc2c(N3CCN(Cc4ccccc4)CC3)ncnc21,.,-4%,.,.,.,.
Cc1ccc(/C=C2\Sc3ccccc3C2=O)s1,?,0.43µM*,?,?,-30%,?
Cc1c(C)c2ccc(OCC(=O)Nc3ccccn3)cc2oc1=O,.,0.34µM*,0.46µM*,3.5µM*,.,0.89µM*
O=C(Nc1onc2c1CCCC2)c1ccccc1,?,4.8µM*,.,.,.,.
COc1cccc(CC(=O)Nc2ccc3nc(C)sc3c2)c1,6%,17µM*,17%,14%,3%,28%
C(/C=C\c1ccccc1)=Nc1ccc2c(c1)Cc1ccccc1-2,0%[9.22 µM],.,.,.,-3%[7.66 µM],.
Cc1cc2sc3nc(=O)n(-c4ccccc4)c(=O)n3c2cc1C,.,17µM*,?,3.2µM*,.,?
CCc1ccc(CN(Cc2ccco2)C(=O)c2cc(-c3ccc(C)c(F)c3)on2)cc1,.,-6%,.,.,.,.
O=C(O)Cc1ccc(NC(=O)Nc2ccc(Br)cc2)cc1,.,6.7µM*,0%,-10%,-1%,3%
O=C(NCc1ccco1)c1ccc2ccccc2c1,17%,13µM*,11%,?,-4%,?
CCC1CN2CCC1CC2[C@@H](NC(=S)Nc1cc(C(F)(F)F)cc(C(F)(F)F)c1)c1cccc2ccc(OC)cc12 (stereo not given in full),-4%,.,.,.,-1%,.
COc1cccc2cc(-c3nc4ccccc4[nH]3)c(=O)oc12,.,1.7µM*,?,2.2µM*,.,1.4µM*
NC(=O)c1c(NC(=O)c2cc3ccccc3o2)sc2c1CCC2,2.2µM*,0.43µM*,0.92µM*,0.22µM*,-12%,0.32µM*
SMILES,SMN2 splice up,FLuc counter,ELG1 genotoxic,Rab9 prom act,KinaseGlo FLuc,NPC1 prom act
CCOc1ccc2[nH]c(C(=O)N/N=C/c3cc(OC)c(OC)c(OC)c3)cc2c1,.,4.8µM*,-11%,8%,.,18%
FC(F)(F)c1nc2cc3nc4ccccc4[nH]c3cc2n1,.,24µM*,0%,?,.,?
CCN(c1ncnc2c1c(-c1ccccc1)cn2-c1ccccc1)C1CCCCC1,.,-1%,.,.,.,.
COCCn1c(=O)c(-c2cccs2)nc2cnc(Nc3ccccc3)nc21,-10%,.,.,.,-2%,.
COc1ccccc1NC(=O)c1ccccc1NC(=O)c1cccs1,.,19µM*,2%,0%,.,-3%
CCn1cnc2cc(NCc3ccc(Cl)cc3)ccc21,.,11µM*,?,2.5µM*,.,2.8µM*
CCCCCCCCCC(=O)N/N=C/c1ccc(C)s1,.,6%,?,3%,-5%,0%
O=C(CSc1ccccc1)Nc1ccccc1C(=O)O,1%,21µM*,.,.,11%,.
O=C(c1ccc(F)cc1)c1ccc(N2CCCCC2)cc1,.,6.7µM*,?,2.5µM*,.,2.8µM*
COc1cccc(CNC(=O)CCn2nc(C)c3c(C)n(-c4ccccc4)nc3c2=O)c1,.,-3%,.,.,.,.
Cc1nc(-c2ccc(Cl)cc2)sc1C(=O)O,11µM*,15µM*,?,?,-1%,?
CCn1c(C(=O)N2CCCC(C(=O)N3CCN(c4ccccc4)CC3)C2)cc2sccc21 (stereo not given),-23%,-12%,.,.,.,.
CCCCOC(=O)Nc1ccc(N2CCCCC2)cc1,11µM*,3µM*,?,3.2µM*,-1%,2.2µM*
CCCOc1nc(C)cc(COC)c1C(N)=O,2%,0%,3%,2%,2%,-6%
CC(=O)N1CCN(c2ccc(NC(=O)c3ccc4c(c3)OCCO4)cc2Cl)CC1,.,6µM*,-7%,-1%,-1%,9%
COc1ccc(Cn2c(C(=O)O)c(CNCc3ccco3)c3ccc(OC)cc32)cc1,.,-9%,.,.,.,.
CCOc1ccc(OCCNC(=O)C(NC(=O)c2c(F)cccc2F)C(C)C)cc1 (stereo not given),.,5%,0%,-3%,.,0%
NC(=O)C1(c2ccccc2)OC1c1ccccc1 (stereo not given),.,?,4%,-3%,.,-3%
O=C(Nc1ccc(-c2csc(-c3ccccc3)n2)cc1)c1ccccc1,-6%,0%,3%,-2%,-1%,-5%
CSc1ccc(CC(=O)N2CCC(n3nccc3NC(=O)C3CC3)CC2)cc1,.,?,?,?,.,3.2µM*
